# Compounds without any hit were thinned out: in the full panel of roughly 83,000, 20% have a hit.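 Note: values are percent growth. 100 is the growth of untreated cells, values between 100 and 0 indicate rising inhibition; between -100 and 0 indicates cell death.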 Unmarked numbers belong to inactive results. The source made the active and inactive calls. The calls were made as follows: active = growth percent below 10; inactive = the rest.
# System: HL-60(TB) leukemia
# Assay: NCI-60 one-dose screen, 48 h (100 = growth as untreated, 0 = no growth, -100 = all killed)
# Conditions: 10 µM unless noted
row,Structure (SMILES),growth
1,O=c1c2cc(Br)cc(Br)c2nc(-c2ccc(Cl)cc2)n1/N=C\c1ccccc1F,82%
2,NC(=Nc1ccccc1)SCCCSC(N)=Nc1ccccc1,82.6%
3,Cc1cc2c(cc1C)Nc1sc(NC(=O)CN3CCN(C)CC3)nc1C(=O)N2,83.3%
4,C=CC(=O)Nc1ccc2ncnc(Nc3cccc(NS(=O)(=O)CCC)c3Cl)c2c1,80.7%
5,C/C1=C\CC[C@@]2(C)O[C@H]2[C@H]2OC(=O)C(CN3CCN(CC4C(=O)O[C@H]5[C@H]4CC/C(C)=C/CC[C@@]4(C)O[C@@H]54)CC3)[C@@H]2CC1 (stereo not given in full),98.7%
6,COC(=O)[C@]12CC[C@@H](C)[C@H](C)[C@@H]1C1=CC[C@@H]3[C@@]4(C)C[C@@H](OC(=O)c5ccco5)[C@H](O)[C@@](C)(CO)[C@@H]4[C@H](O)C[C@@]3(C)[C@]1(C)CC2,-79.6% (active)
7,Oc1cccc(CNC2CCCCC2)c1,107%
8,C/C=C1/CN(CCCCC)CC[C@H]1C(=O)c1cc2ccccc2[nH]1,90.6%
9,Nn1c(SCC(=O)Nc2ccc(Cl)cc2)nnc1-c1cc(F)c(Cl)cc1Cl,84.5%
10,CCCCCCCCCCCCC1C/C=C\CCCC(=O)O1 (stereo not given),88.4%
11,CC(C)(C)[Si](C)(C)OC1[C@@H](O[Si](C)(C)C(C)(C)C)[C@@H](CNC(=O)NC(=O)NC(=O)CCl)O[C@H]1n1cnc2c(NC(=O)Nc3ccccc3)ncnc21 (stereo not given in full),19.7%
12,Oc1ccc(Cc2ccc(O)c3ncccc23)c2cccnc12,5.77% (active)
13,O=C(O[C@@H]1Cc2c(O)cc(O)cc2O[C@@H]1c1cc(O)c(O)c(O)c1)c1cc(O)c2c(c1)OCO2,91.1%
14,O=C(N/N=C/c1ccccc1Cl)C(=O)Nc1cccc(C(F)(F)F)c1,106%
15,CC(CC(CCC(=O)O)(c1ccccc1)c1ccccc1)N(C)C (stereo not given),109%
16,CC(C)(C)c1cn2cccc(C(=O)N3CCN(CC(=O)Nc4ccc(Cl)cc4C(=O)c4ccccc4Cl)CC3)c2n1,-32.4% (active)
17,NS(=O)(=O)c1ccc(-n2nc(C(=O)N/N=C\c3ccc(F)cc3)cc2-c2ccc(Cl)cc2)cc1,121%
18,c1ccc2sc(SSN3CC4CCC(CC4)C3)nc2c1,89.3%
19,CSc1nc(S(C)(=O)=O)nc2[nH]c(=O)[nH]c12,108%
20,CCN(CC)CCCN1C(=O)c2c(c(C)c3c(oc4ccc(OC)cc43)c2C)C1=O,97.6%

row,Structure (SMILES),growth
1,COC(=O)CCC1=C(C)/C(=C/c2[nH]c(-c3ccc[nH]3)cc2OC)N=C1C,-23.3% (active)
2,O=C(Nc1cccc(-n2cc(-c3ccncc3)c(-c3cc(O)cc(Cl)c3)n2)c1)Nc1ccc(Cl)c(C(F)(F)F)c1,-26.9% (active)
3,O=C1/C(=C\c2coc3ccccc3c2=O)c2ccccc2N1c1c(Cl)cccc1Cl,33.8%
4,CN1CCN(CCCOc2ccc3nc(Nc4ccc(F)c(F)c4)ccc3c2)CC1,46.8%
5,O=C(NCCN1CCOCC1)OCc1nc2nc(Cl)nc(N3CCOCC3)c2[nH]1,-54% (active)
6,O=C(Nc1ccc(-n2cc(-c3ccncc3)c(-c3ccc(Cl)c(O)c3)n2)cc1)c1ccc(Cl)c(Cl)c1,-27% (active)
7,NC(=O)c1ccc(Br)o1,96.8%
8,COc1ccc(C2CCCCC2=O)cc1 (stereo not given),122%
9,S=c1[nH]nc(Cn2c3ccccc3c3ccncc32)o1,87.6%
10,O=c1c2c(c(=O)n1O)c1c3ccc[nH]c3nc1c1nc3[nH]cccc3c12,81%
11,N#Cc1c(-c2ccc(Cl)cc2)nc(NCCO)[nH]c1=O,102%
12,CN(C)CCOC(=O)Nc1ccc(Cc2ccc(NC(=O)OCCN(C)C)cc2)cc1,52.8% [100 µM]
13,Cn1c2c(c(=O)[nH]c1=O)NC1=C(C(=O)c3ccccc31)C1(C=C(O)c3ccccc31)N2 (stereo not given),109%
14,COc1cc(C)cc2oc3oc(=O)c(-c4csc(-c5cc6ccccc6oc5=O)n4)cc3c(=O)c12,115%
15,O=c1[nH]nc(-c2ccccc2)c2c(-c3ccccc3)onc12,-34% (active)
16,C[C@@H](Oc1cc(-c2cnn(C3CC4(CNC4)C3)c2)cnc1N)c1c(Cl)ccc(F)c1Cl,-1.19% (active)
17,CCN(CC)CCSc1c2ccc(Cl)cc2nc2ccc(OC)cc12,68.8%
18,CN(C)c1ccc(-c2ccc(-c3ccc(C(=N)N)c(F)c3)s2)cc1,-46.1% (active)
19,C/C(CC(C)C)=N/NC(N)=S,86.5%
20,COC1=C(OC)C(=O)C(OC)=C(OC)C1=O,102%

# From PubChem BioAssay (NCI)
